From PubChem BioAssay AID2108 (National Center for Advancing Translational Sciences (NCATS), 2009)
Records with an inconclusive call do not appear. The source made the active and inactive calls. The call rests on the fitted dose curve; in most records, active means well fitted curve in the direction sought with a large enough effect; inconclusive means small, poorly fitted or top-dose-only effect, or effect the other way, or another doubt; inactive means no such curve, though single readings can be large or run the other way.

biological target: Alpha-galactosidase A (Homo sapiens) (UniProt P06280); assay: Confirmation of Inhibitors of Human alpha-Galactosidase Using Spleen Homogenate; details: alpha-galactosidase enzyme activity; series mostly up to 56.2 µM
Procedure, shortened: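 Human spleen homogenate (1 ug) with 1 mM 4-methylumbelliferyl-alpha-D-galactopyranoside in citrate-phosphate pH 5.0, 0.01% Tween-20, 37C 40 min; compounds 0.5 nM–58 uM final. Stopped at pH 10, fluorescence Ex 365/Em 440; AC50 from Hill fits.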

Chain of Alpha-galactosidase A (Homo sapiens) (P06280 32-429 limits assumed): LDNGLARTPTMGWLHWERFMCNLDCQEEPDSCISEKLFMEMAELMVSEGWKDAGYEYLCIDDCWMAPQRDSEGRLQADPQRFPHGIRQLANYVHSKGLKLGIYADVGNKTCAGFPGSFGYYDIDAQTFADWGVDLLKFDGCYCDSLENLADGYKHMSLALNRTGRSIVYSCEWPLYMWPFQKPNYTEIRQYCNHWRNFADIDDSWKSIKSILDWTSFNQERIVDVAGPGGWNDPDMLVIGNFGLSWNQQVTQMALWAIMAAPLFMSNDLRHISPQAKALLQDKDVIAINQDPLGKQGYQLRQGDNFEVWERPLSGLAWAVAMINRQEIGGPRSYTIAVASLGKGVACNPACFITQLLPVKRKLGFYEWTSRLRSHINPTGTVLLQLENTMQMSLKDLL

outcome, inactive:
COc1ccc(/C=C(/NC(=O)c2ccccc2)C(=O)NC(Cc2c[nH]c3ccccc23)C(=O)O)cc1 (stereo unspecified)
COC(=O)c1ccc(S(=O)(=O)N2CCOCC2)cc1
Clc1cc2c(cc1/C=C/c1ccc3ccccc3n1)OCO2
Cc1ccc(-c2nc(-c3cc4cc(Cl)ccc4oc3=O)sc2C)cc1
CC(C)(C)OC(=O)NCCCC[C@H](NC(=O)c1nc[nH]c1C(=O)NCc1ccccc1)C(=O)OC(C)(C)C
COC(=O)CSc1ccc(C#N)c(SCC(=O)OC)c1
Cc1cc(/C=N/Nc2ccc([N+](=O)[O-])cn2)c(C)n1-c1ccc(C(=O)O)cc1
Cc1ccc(S(=O)(=O)N2CCN(C(=O)CSc3nc4ccccc4c(=O)[nH]3)CC2)c(C)c1
CCCc1cc(-c2nc(N)ncc2-c2ccc3c(c2)OCCCO3)c(O)cc1OC
O=S(=O)(c1ccc2ccccc2c1)N1CCOCC1
O=S(=O)(c1ccccc1)N1CCN(S(=O)(=O)c2ccccc2)CC1
Cc1c(OCC(F)(F)F)ccnc1CS(=O)c1nc2ccccc2[nH]1 (stereo unspecified)
Cn1c(=O)c2sccc2n2c(CCCC(=O)Nc3ccc(F)c(F)c3)nnc12
C=C(C)CC(NCc1ccco1)c1ccc(OC)cc1 (stereo unspecified)
O=C1CCCC/C1=C\Nc1ccc(O)cc1
O=NOc1ccc(/C=C/c2nccc3c2[nH]c2ccccc23)cc1
O=C1c2ccccc2NC(c2cccnc2)N1c1ccccc1F (stereo unspecified)
OCC1NCC(O)C(O)C1O (stereo unspecified)
CC(C)Cn1c(SCC(=O)N2CCCCC2)nc2ccccc2c1=O
Clc1ccc(-c2ccnc(Oc3cc(Cl)ccc3Cl)n2)cc1
CCc1sc(-c2cc3cccc(OC)c3oc2=O)nc1-c1ccccc1
COc1ccc(S(=O)(=O)N2CCOCC2)cc1
O=C(CSc1nc(C2CC2)nc2ccccc12)Nc1cccc(O)c1
Cc1sc(-c2cc3cc(Br)ccc3oc2=O)nc1-c1ccccc1
COc1cc(NC(=O)CN2CCN(c3ccccc3F)CC2)c(C)cc1[N+](=O)[O-]
C=CCSc1nc(-c2ccc3c(c2)OCO3)cc(C(F)(F)F)c1C#N
Nc1ccc(S(=O)(=O)N2CCOCC2)cc1
CCc1cc(-c2n[nH]c(C)c2-c2nc3ccccc3n2C)c(O)c(CN2CCN(C)CC2)c1O
Cc1ccc(-c2cc(C(=O)N3CCN(S(=O)(=O)c4ccc(Br)s4)CC3)[nH]n2)c(C)c1
N#C/C(=C\c1cc(O)c(O)c(O)c1)C(N)=O
O=C(CSc1ccccc1)Nc1nnc(/C=C/c2ccccc2)s1
Nc1ccccc1S(=O)(=O)N1CCOCC1
O=C(CNc1ccc(Cl)cc1)c1ccc(Br)cc1
O=C(c1ccc2ccccc2c1)N1CCN(S(=O)(=O)c2ccccc2)CC1
Cc1ccc2c(=O)c3ccccc3n(CCCN)c2c1C
Cc1ccc2c(c1)c1ncnc(N3CCC4(CC3)OCCO4)c1n2C
